According to PubChem BioAssay:
The source made the active and inactive calls.

Experiments:
[1] = system: PRMT1 (protein arginine N-methyltransferase 1); assay: PRMT1 binders on small-molecule microarrays, primary screen, biochemical, small-molecule microarray, 635 nm fluorescence (AID 1088); details: small-molecule microarray binding, higher = more signal;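 note: binding of Prmt1 protein to compounds spotted on small-molecule microarray slides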
[2] = yeast growth modulation, basal conditions, primary screen, YJM789 clinical isolate, OD600, 24 h (AID 1089);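 note: growth of clinical yeast isolate S. cerevisiae YJM 789 seeded 1000 cells per well; test concentration not given here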; details: S. cerevisiae YJM789 growth, higher = more signal, called active from +8 up or from −8 down
[3] = fission yeast growth modulation, primary screen, strain 972, OD600, 24 h, no modulator (AID 1090);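 note: basal condition with compound alone and no growth modifier present; test concentration not given here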; details: S. pombe 972 growth, higher = more signal, called active from +8 up or from −8 down
[4] = S. cerevisiae growth modulation with rapamycin, primary screen, strain BY4716, OD600, 96 h (AID 1091); details: higher = more signal, called active from +8 up or from −8 down; note: test concentration not given here
[5] = target: Torsin-1A-interacting protein 2 (Homo sapiens) (UniProt Q8NFQ8); assay: LULL1 binders on small-molecule microarray, primary screen, cell lysate, human LULL1 lysate, 635/667 nm fluorescence (AID 1092); details: hLULL1 lysate binding, 635 nm fluorescence, higher = more signal;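 note: probe is lysate of COS7 cells overexpressing human LULL1; score merges per-feature 667 nm fluorescence with signal-to-noise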
[6] = E. coli growth modulation, two-sided OD650, primary screen, E. coli filamentation project, strain DRC41, 24 h (AID 1093); details: OD650, 24 h, higher = more signal, called active from +8 up or from −8 down;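 note: MC1000 strain lacking acrAB efflux and sulA so SOS filamentation is blocked; test concentration not given here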
[7] = small-molecule microarray binders of probe aLefty2, primary screen, biochemical, biotinylated probe, 635/667 nm fluorescence (AID 1094); details: higher = more signal;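 note: score merges spot fluorescence near 667 nm with spot signal-to-noise ratio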
[8] = system: Noggin (protein binding on small-molecule microarray); assay: Noggin binders on small-molecule microarray, primary screen, biochemical, 635/667 nm fluorescence (AID 1095); details: 635 nm fluorescence, higher = more signal;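 note: score merges 667 nm feature fluorescence with signal to noise over triplicate slides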
[9] = target: Neurogenic locus notch homolog protein 3 (Homo sapiens) (UniProt Q9UM47); assay: NOTCH3 binders on small-molecule microarray, primary screen, biochemical, 635/667 nm fluorescence (AID 1096); details: NOTCH3 binding, 635 nm fluorescence, higher = more signal
[10] = small-molecule microarray binders of probe aEGFR, primary screen, biochemical, biotinylated probe, 635/667 nm fluorescence (AID 1097); details: higher = more signal;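 note: probe is a biotinylated anti-EGFR antibody binding compounds printed on slides; score combines fluorescence near 667 nm and signal to noise of each spot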
[11] = system: Plasmodium falciparum Sir2 (PF13_0152, Sir2A); assay: pfSir2 binders on small-molecule microarrays, primary screen, biochemical, small-molecule microarray, 635 nm fluorescence (AID 1098); details: small-molecule microarray binding, fluorescence 635 nm; higher = more signal;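 note: score merges spot fluorescence intensity with its signal-to-noise ratio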
[12] = small-molecule microarray binders of probe aDKK1, primary screen, biochemical, biotinylated probe, 635/667 nm fluorescence (AID 1099); details: higher = more signal;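 note: score merges 667nm spot fluorescence with signal to noise across triplicate slides; reference of the scale not given here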
[13] = small-molecule microarray binders of probe aCHRDL2, primary screen, biochemical, biotinylated probe, 635/667 nm fluorescence (AID 1100); details: higher = more signal
[14] = splicing luciferase reporter signal modulators, primary screen, spliceosome inhibition project, cell-based, HEK293, splice +/- reporter (AID 1101); details: luminescence, 24 h, higher = more signal, called active from +8 up or from −8 down;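 note: HEK293 cells carrying a splicing-competent luciferase reporter gene; test concentration not given here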
[15] = target: Fibroblast growth factor 10 (Homo sapiens) (UniProt O15520); assay: FGF10 binders on small-molecule microarrays, primary screen, biochemical, small-molecule microarray, 635 nm fluorescence (AID 1102); details: FGF10 binding, fluorescence 635 nm, higher = more signal
[16] = system: glycogen synthase kinase-3 (GSK3A per assay name; protocol says GSK3B); assay: GSK3 binders on small-molecule microarrays, primary screen, biochemical, small-molecule microarray, 635 nm fluorescence, GSK3A (AID 1103); details: small-molecule microarray binding, fluorescence 635 nm; higher = more signal; note: the record names both GSK3A and GSK3B
[17] = target: Epidermal growth factor receptor (Homo sapiens) (UniProt P00533); assay: EGFR binders on small-molecule microarrays, primary screen, biochemical, small-molecule microarray, 635 nm fluorescence (AID 1104); details: EGFR binding, higher = more signal;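 note: score merges 667 nm emission intensity with spot signal to noise over triplicate slides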
[18] = target: Follistatin-related protein 3 (Homo sapiens) (UniProt O95633); assay: FSTL3 binders on small-molecule microarrays, primary screen, biochemical, small-molecule microarray, 635 nm fluorescence (AID 1105); details: FSTL3 binding, higher = more signal;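 note: score merges emission near 667 nm and signal to noise per printed spot across three slides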
[19] = target: Dickkopf-related protein 1 (Homo sapiens) (UniProt O94907); assay: DKK1 binders on small-molecule microarrays, primary screen, biochemical, small-molecule microarray, 635 nm fluorescence scan (AID 1106); details: DKK1 binding, higher = more signal;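 note: score merges emission near 667 nm with signal to noise over three replicate slides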
[20] = system: Inhibin beta A chain (activin A); assay: INHBA (activin A) binders on microarrays, primary screen, biochemical, small-molecule microarray, 635 nm fluorescence scan (AID 1107); details: small-molecule microarray binding, higher = more signal;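 note: mouse activin A protein probed at 4.33 µg/mL on printed slides; score merges bound-protein fluorescence near 667 nm with spot signal-to-noise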

Sequence of Epidermal growth factor receptor (Homo sapiens) (P00533 whole entry, looked up): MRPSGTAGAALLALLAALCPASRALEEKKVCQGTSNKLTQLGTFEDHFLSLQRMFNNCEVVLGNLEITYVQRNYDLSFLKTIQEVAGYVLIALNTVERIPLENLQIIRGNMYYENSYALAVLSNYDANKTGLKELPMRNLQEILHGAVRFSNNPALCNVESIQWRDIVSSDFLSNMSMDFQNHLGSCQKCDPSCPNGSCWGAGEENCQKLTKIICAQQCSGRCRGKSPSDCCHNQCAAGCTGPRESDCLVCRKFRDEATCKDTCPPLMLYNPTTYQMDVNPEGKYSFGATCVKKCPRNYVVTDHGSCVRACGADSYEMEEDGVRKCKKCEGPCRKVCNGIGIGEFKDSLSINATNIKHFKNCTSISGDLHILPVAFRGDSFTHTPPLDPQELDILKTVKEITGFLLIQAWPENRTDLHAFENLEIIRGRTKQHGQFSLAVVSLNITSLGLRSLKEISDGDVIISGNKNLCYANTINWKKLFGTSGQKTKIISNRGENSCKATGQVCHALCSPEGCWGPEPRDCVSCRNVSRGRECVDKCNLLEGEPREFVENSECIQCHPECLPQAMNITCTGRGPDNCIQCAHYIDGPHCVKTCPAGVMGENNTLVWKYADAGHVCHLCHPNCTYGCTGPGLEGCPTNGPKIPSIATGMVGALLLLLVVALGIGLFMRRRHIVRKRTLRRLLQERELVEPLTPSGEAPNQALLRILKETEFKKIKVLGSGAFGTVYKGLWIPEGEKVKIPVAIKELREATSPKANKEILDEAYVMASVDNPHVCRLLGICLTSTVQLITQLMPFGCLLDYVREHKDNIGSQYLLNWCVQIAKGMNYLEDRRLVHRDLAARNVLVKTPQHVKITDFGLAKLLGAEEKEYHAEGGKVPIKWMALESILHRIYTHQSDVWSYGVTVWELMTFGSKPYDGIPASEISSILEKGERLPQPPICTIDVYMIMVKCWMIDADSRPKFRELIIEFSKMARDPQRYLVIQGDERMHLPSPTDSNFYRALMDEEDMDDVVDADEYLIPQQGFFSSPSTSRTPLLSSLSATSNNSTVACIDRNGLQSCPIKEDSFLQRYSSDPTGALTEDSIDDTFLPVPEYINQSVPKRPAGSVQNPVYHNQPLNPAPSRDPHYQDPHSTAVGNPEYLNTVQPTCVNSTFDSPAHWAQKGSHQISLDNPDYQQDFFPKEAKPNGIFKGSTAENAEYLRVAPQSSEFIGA
Sequence of Follistatin-related protein 3 (Homo sapiens) (O95633 whole entry, looked up): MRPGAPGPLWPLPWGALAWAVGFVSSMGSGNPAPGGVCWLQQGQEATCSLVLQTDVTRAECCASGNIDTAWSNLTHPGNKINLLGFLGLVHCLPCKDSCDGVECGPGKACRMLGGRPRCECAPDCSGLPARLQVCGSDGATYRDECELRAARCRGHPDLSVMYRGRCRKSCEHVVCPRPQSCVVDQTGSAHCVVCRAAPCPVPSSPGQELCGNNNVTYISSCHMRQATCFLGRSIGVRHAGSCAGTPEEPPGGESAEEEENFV
Sequence of Torsin-1A-interacting protein 2 (Homo sapiens) (Q8NFQ8 whole entry, looked up): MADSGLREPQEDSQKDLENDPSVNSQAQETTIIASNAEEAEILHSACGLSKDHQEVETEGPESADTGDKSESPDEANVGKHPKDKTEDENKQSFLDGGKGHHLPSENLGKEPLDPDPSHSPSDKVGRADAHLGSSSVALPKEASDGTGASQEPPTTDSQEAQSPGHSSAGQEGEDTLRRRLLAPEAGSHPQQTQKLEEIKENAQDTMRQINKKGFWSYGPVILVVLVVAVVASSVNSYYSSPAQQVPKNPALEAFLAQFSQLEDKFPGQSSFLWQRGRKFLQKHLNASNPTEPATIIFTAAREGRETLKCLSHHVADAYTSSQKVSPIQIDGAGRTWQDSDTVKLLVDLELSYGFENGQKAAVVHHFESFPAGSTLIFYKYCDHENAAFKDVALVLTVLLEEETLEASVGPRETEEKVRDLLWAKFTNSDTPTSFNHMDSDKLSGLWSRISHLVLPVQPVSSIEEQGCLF
Sequence of Fibroblast growth factor 10 (Homo sapiens) (O15520 whole entry, looked up): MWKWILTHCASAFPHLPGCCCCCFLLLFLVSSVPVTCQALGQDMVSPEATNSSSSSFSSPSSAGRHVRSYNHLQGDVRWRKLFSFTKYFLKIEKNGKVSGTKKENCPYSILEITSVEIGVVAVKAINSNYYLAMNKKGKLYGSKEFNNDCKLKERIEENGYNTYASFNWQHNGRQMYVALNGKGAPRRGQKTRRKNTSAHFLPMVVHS
Sequence of Dickkopf-related protein 1 (Homo sapiens) (O94907 whole entry, looked up): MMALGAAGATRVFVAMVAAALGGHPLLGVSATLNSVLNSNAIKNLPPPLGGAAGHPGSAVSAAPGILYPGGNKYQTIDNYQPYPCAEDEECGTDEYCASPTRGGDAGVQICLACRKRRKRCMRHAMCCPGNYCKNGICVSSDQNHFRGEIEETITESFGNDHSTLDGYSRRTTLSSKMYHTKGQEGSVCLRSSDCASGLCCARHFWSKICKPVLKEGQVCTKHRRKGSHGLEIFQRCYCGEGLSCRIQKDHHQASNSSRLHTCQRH
Sequence of Neurogenic locus notch homolog protein 3 (Homo sapiens) (Q9UM47 whole entry, looked up): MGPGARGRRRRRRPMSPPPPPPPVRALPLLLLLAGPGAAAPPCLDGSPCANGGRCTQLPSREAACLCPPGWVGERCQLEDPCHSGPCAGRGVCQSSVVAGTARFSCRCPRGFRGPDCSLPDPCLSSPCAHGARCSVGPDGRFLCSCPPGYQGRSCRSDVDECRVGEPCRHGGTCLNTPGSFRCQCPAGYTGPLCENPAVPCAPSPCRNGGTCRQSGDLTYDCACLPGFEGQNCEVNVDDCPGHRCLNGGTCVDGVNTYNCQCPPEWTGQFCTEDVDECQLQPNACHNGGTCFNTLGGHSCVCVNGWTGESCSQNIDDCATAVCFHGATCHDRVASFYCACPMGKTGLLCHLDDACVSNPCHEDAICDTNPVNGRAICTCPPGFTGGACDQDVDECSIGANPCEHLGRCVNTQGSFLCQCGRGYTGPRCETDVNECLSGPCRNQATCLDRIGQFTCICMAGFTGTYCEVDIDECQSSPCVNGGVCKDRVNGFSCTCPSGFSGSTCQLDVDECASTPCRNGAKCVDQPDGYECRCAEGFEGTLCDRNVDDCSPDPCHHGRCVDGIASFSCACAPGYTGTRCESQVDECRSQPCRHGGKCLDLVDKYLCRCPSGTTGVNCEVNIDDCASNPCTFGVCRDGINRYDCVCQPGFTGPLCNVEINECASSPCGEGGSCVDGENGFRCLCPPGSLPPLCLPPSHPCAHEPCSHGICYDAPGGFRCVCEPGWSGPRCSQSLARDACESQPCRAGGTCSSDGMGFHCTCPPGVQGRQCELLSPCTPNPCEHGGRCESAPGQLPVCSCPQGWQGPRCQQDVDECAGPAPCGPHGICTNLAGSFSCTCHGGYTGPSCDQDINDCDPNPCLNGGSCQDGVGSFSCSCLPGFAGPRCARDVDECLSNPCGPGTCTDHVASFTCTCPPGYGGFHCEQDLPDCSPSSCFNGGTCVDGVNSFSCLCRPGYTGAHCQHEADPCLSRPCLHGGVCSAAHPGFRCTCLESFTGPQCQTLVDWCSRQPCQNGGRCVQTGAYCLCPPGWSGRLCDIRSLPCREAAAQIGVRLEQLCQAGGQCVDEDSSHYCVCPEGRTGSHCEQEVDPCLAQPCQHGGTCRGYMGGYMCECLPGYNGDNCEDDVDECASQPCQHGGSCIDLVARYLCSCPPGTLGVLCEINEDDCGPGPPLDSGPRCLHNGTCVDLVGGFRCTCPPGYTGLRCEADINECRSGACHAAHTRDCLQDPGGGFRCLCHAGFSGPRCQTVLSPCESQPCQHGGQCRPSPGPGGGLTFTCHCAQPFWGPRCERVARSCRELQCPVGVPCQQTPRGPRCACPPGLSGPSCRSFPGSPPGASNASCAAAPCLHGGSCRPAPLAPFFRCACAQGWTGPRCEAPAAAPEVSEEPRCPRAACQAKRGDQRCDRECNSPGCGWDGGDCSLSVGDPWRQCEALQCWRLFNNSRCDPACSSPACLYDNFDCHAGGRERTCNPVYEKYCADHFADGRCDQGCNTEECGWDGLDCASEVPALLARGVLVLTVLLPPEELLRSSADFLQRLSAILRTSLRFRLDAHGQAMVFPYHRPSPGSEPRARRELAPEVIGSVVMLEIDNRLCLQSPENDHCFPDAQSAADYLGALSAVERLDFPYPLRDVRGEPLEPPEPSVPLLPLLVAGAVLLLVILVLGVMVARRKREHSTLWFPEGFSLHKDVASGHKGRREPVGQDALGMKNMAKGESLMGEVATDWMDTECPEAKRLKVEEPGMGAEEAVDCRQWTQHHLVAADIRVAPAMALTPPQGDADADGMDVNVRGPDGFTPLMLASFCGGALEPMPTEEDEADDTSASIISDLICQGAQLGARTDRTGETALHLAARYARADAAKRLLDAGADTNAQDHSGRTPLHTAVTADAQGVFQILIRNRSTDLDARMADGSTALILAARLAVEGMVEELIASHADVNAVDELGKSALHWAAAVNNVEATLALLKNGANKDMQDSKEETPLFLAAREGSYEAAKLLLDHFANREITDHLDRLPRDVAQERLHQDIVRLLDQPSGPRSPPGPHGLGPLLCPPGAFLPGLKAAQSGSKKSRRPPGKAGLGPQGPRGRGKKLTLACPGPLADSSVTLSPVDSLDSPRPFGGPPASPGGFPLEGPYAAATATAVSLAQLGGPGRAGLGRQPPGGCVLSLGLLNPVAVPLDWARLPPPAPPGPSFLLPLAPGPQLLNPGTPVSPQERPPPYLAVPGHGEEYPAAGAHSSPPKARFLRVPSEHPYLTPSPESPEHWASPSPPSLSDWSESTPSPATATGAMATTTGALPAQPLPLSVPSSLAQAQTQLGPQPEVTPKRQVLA

| Structure (SMILES) | composite z-score [1] | z-score [2] | z-score [3] | z-score [4] | composite z-score [5] | z-score [6] | composite z-score [7] | composite z-score [8] | composite z-score [9] | composite z-score [10] | composite z-score [11] | composite z-score [12] | composite z-score [13] | z-score [14] | composite z-score [15] | composite z-score [16] | composite z-score [17] | composite z-score [18] | composite z-score [19] | composite z-score [20] |
| --- | --- | --- | --- | --- | --- | --- | --- | --- | --- | --- | --- | --- | --- | --- | --- | --- | --- | --- | --- | --- |
| COCCCNC(=O)[C@@]1(Sc2ccc(C)cc2)CC(=O)N(Cc2ccccc2)[C@@H]1c1ccc(CO)cc1I | 0.785 | -1.69 (inactive) | -2.82 (inactive) | 0.999 (inactive) | 0.936 | 0.248 (inactive) | 0.556 | -1.53 | -1 | 0.0097 | 0.179 | 0.996 | 1.31 | -0.606 (inactive) | -0.144 | -0.969 | -1.28 | -0.238 | -1.4 | 1.12 |
| CO[C@@H]1COC(=O)CCC[C@@H](C)[C@H](OC)COC(=O)[C@H](Cc2ccccc2)NC(=O)CC=C[C@H]1C | -0.256 | 0.449 (inactive) | -0.529 (inactive) | -0.341 (inactive) | -2.01 | 0.0728 (inactive) | -0.178 | 0.76 | -1.25 | -0.127 | 0.637 | -0.485 | -0.497 | -0.491 (inactive) | -0.974 | -0.999 | 0.231 | 0.507 | 0.915 | 1.6 |
| CCOC(=O)C[C@H]1[C@H](OC(=O)c2cc3ccccc3oc2=O)[C@@H](NC(=O)c2ccc3ccccc3n2)c2cc(OCCCO)ccc2N1C(=O)c1ccccc1 | 0.5 | 0.282 (inactive) | -0.738 (inactive) | 0.156 (inactive) | 0.413 | 0.471 (inactive) | -0.0171 | 0.603 | 0.724 | 0.0745 | 0.564 | 0.414 | -0.0652 | -0.38 (inactive) | 1.4 | 0.439 | 0.344 | 0.948 | 1.04 | 0.513 |
| O=C1[C@H]2[C@H]3[C@H](O)[C@H](O)CC(=NOCc4ccccc4)[C@@H]3CC[C@H]2C(=O)N1C1CCCCC1 | 1.1 | 0.704 (inactive) | -3.36 (inactive) | 0.485 (inactive) | 1.32 | 0.0212 (inactive) | -0.166 | -0.129 | 0.287 | -0.13 | 0.991 | -0.28 | 0.218 | 0.568 (inactive) | -0.069 | -0.0273 | 0.0374 | -0.0832 | -0.484 | -0.28 |
